Composite z-score, composite Z-score and z-score data for 5 molecules are collected here from PubChem BioAssay.

The source made the active and inactive calls.

In assay [1] the target is Albumin (Bos taurus) (UniProt P02769). Kind of assay: bovine serum albumin binders on microarray, profiling panel, artefact control for SMM control protein annotation, biochemical, small-molecule microarray, Alexa647 label, 635/667 nm fluorescence (AID 1118).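 Note: score merges 667 nm emission intensity and signal-to-noise per printed compound spot.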 The conditions noted are these: BSA-A647 binding, fluorescence 635 nm, higher = more signal.
Sequence of Albumin (Bos taurus) (P02769 whole entry, looked up): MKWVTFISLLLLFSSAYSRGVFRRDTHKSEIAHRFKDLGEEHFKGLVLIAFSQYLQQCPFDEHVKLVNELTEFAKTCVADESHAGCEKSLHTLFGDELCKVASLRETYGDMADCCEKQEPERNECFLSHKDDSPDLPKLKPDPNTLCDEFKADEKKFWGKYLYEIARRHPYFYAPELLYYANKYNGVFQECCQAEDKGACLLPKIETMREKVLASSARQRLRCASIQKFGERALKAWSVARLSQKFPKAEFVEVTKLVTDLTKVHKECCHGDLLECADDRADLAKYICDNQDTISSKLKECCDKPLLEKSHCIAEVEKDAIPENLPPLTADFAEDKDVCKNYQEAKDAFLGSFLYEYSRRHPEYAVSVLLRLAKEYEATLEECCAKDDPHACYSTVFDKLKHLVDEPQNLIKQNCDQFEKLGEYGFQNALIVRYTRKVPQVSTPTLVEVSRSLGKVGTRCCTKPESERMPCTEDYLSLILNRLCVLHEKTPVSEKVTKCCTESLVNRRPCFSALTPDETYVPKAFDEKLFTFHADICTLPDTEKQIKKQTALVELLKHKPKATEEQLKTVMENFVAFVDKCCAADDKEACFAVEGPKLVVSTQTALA
Assay [2] is described as follows: small-molecule microarray binders of probe aXIP, primary screen, biochemical, NeuroSMM set, 635/667 nm fluorescence (AID 1119).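 Note: probe is the protein aXip251-270 applied at 1 µg/mL to compound-printed slides; binding of probe to printed compounds measured as 667 nm fluorescence plus signal to noise.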 Particulars: higher = more signal, called active from +8 up or from −8 down.
Assay [3] can be described thus: small-molecule binders of probe aNOTCH3, primary screen, biochemical, small-molecule microarray, 635/667 nm fluorescence (AID 1120).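 Note: probe is a biotin-tagged antibody raised against NOTCH3 rather than NOTCH3 protein; score merges spot fluorescence near 667 nm with spot signal to noise.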 Particulars: higher = more signal.
Assay [4] in a line: small-molecule binders of probe aNOTCH2, primary screen, biochemical, small-molecule microarray, 635/667 nm fluorescence (AID 1121).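 Note: score merges feature fluorescence read at 667 nm with its signal to noise.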 The conditions noted are these: higher = more signal.
For assay [5], the target named is Carbonic anhydrase 2 (Homo sapiens) (UniProt P00918). Kind of assay: CAII small-molecule binders, profiling panel, biochemical, small-molecule microarray, Alexa647-labelled CAII (AID 1122). Particulars: CAII-A647 binding fluorescence, higher = more signal.
The nature of assay [6]: COS7 lysate on small-molecule microarray, probe aHis, 635 nm (AID 1123).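 Note: z-score combines 667nm fluorescence intensity with signal-to-noise per printed compound spot.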 The conditions noted are these: COS7 cell lysate, fluorescence, higher = more signal.
Assay [7] can be described thus: compound binding in COS7 lysate, probe aLAP1, primary screen, cell lysate, small-molecule microarray (AID 1124).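 Note: lysate comes from COS7 cells expressing LAP1 and is applied at 0.3 µg/mL; score merges spot fluorescence near 667 nm with signal-to-noise over triplicate slides.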 Particulars: probe aLAP1, fluorescence, higher = more signal.
Assay [8] deals with Sam68 (KHDRBS1). Description: Sam68 small-molecule binders, primary screen, biochemical, small-molecule microarray, 635 nm fluorescence (AID 1125).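 Note: score merges 667 nm channel intensity with signal to noise over triplicate slides.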 The conditions noted are these: small-molecule microarray binding, higher = more signal.
The subject of assay [9] is Chordin-like protein 2 (CHRDL2). Kind of assay: CHRDL2 small-molecule binders, primary screen, biochemical, small-molecule microarray, 635 nm fluorescence (AID 1126).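 Note: printed compound slides probed with Chrdl2 protein at 4 µg/mL for 1 h at 4 C; score merges 667 nm emission intensity with signal to noise over three replicate slides.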 The conditions noted are these: small-molecule microarray binding, fluorescence 635 nm; higher = more signal.
Assay [10] deals with Concanavalin-A (Canavalia ensiformis) (UniProt P02866). Kind of assay: ConA small-molecule binders, primary screen, artefact control for SMM control protein annotation, biochemical, small-molecule microarray, Alexa647 label, 635 nm (AID 1127).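 Note: z combines 667 nm emission intensity with signal-to-noise across three replicate slides.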 The conditions noted are these: ConA-A647 binding fluorescence, higher = more signal.
Sequence of Concanavalin-A (Canavalia ensiformis) (P02866 whole entry, looked up): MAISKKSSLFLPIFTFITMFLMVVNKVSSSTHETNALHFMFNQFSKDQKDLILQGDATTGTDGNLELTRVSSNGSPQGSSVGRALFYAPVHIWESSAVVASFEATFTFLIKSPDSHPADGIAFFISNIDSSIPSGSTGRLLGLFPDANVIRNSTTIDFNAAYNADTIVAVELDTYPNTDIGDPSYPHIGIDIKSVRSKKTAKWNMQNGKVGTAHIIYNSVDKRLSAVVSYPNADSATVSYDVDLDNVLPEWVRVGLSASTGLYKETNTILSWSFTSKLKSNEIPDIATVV
A short description of assay [11]: anti-His antibody binders, primary screen, artefact control for SMM control protein annotation, biochemical, small-molecule microarray, 635 nm fluorescence (AID 1128).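 Note: score merges feature fluorescence with signal-to-noise for each printed compound spot.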 Particulars: anti-His Alexa647 antibody binding, higher = more signal.
In assay [12] the test system is Human papillomavirus type 1a E7 protein (residues 1-88). Description: HPV1a E7 small-molecule binders, primary screen, biochemical, small-molecule microarray, residues 1-88, 635 nm (AID 1129). Particulars: small-molecule microarray binding, fluorescence 635 nm; higher = more signal.
For assay [13], the target named is Focal adhesion kinase 1 (Homo sapiens) (UniProt Q05397). Description: small-molecule microarray binders of FAK, primary screen, biochemical, 635/667 nm fluorescence, BSA, DTT (AID 1130).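 Note: composite of spot emission at 667 nm and signal to noise over triplicate slides.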 Particulars: PTK2 binding, 635 nm fluorescence, higher = more signal.
Sequence of Focal adhesion kinase 1 (Homo sapiens) (Q05397 whole entry, looked up): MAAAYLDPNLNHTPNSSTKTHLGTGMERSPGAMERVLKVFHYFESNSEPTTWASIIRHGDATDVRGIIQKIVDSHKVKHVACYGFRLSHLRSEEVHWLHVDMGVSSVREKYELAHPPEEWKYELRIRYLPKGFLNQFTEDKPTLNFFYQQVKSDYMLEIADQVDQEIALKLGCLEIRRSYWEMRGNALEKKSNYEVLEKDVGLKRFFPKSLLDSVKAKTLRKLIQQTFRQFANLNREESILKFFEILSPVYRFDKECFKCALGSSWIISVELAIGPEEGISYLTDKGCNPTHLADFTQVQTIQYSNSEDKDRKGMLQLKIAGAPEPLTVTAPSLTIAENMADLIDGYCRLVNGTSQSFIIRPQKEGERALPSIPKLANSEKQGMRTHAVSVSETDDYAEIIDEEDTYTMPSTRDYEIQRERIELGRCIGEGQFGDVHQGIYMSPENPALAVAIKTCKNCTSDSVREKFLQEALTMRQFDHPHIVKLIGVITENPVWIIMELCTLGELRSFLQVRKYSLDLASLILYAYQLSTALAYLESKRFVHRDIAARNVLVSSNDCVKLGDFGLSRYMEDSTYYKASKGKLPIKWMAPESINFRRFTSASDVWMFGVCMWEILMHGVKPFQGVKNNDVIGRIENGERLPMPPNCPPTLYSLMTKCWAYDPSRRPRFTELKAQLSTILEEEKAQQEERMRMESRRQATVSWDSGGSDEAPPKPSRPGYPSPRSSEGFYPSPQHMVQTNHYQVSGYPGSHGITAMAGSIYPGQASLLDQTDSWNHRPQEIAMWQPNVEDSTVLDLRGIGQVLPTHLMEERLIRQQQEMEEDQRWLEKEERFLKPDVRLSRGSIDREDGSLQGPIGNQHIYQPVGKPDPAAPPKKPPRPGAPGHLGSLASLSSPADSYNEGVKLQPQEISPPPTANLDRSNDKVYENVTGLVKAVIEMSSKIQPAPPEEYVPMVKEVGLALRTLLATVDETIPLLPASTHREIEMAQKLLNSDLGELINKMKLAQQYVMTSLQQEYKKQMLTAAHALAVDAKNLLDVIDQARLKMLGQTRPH
Assay [14] has as its system Fibrinogen (Alexa647-labelled). Description: fibrinogen binders on compound microarrays, profiling panel, artefact control for SMM control-protein annotation, biochemical, small-molecule microarray, 635/667 nm fluorescence (AID 1131).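 Note: z-score merges 667 nm fluorescence with per-spot signal-to-noise over triplicate slides.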 Particulars: fibrinogen-A647 binding fluorescence, higher = more signal.
Assay [15] concerns the target Follistatin (Homo sapiens) (UniProt P19883). Description: follistatin binders on small-molecule microarrays, primary screen, biochemical, small-molecule microarray, 635/667 nm fluorescence (AID 1132). Particulars: FST binding, 635 nm fluorescence, higher = more signal.
Assay [16] addresses Fibroblast growth factor 2 (Homo sapiens) (UniProt P09038). Description: FGF2 binders on small-molecule microarrays, primary screen, biochemical, small-molecule microarray, 635/667 nm fluorescence (AID 1133). Particulars: small-molecule microarray binding, FGF2, fluorescence 635/667; higher = more signal.
Assay [17] is described as follows: mitochondrial membrane potential change in A549 cells, profiling panel, cell-based, JC-1 fluorescence, basal, 24 h, 100 nL (AID 1138).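 Note: A549 lung adenocarcinoma cells under basal conditions with no added stimulus; test concentration not given here.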 The conditions noted are these: higher = more signal.
In assay [18] the test system is Lefty1. Description: Lefty1 binders on small-molecule microarrays, primary screen, biochemical, small-molecule microarray, 635/667 nm fluorescence (AID 1139). Particulars: small-molecule microarray binding, fluorescence 635/667; higher = more signal.
In assay [19] the test system is wheat germ agglutinin (Triticum aestivum), Alexa647-labelled. Kind of assay: wheat germ agglutinin binders on compound microarrays, profiling panel, artefact control for SMM control-protein annotation, biochemical, small-molecule microarray, 635/667 nm fluorescence (AID 1140).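 Note: score merges 667 nm feature emission with signal to noise over triplicate slides.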 Particulars: WGA-A647 binding, 635 nm fluorescence, higher = more signal.
Assay [20] concerns the target Luciferin 4-monooxygenase (Photinus pyralis) (UniProt P08659). Description: firefly luciferase enzyme inhibitors, primary screen, biochemical, luminescence, purified enzyme, 2006 set (AID 1141).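 Note: cell-free assay with purified firefly luciferase at 100 ng per well in PBS; test concentration not given here.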 The conditions noted are these: SteadyGlo luminescence, 30 min, higher = more signal, called active from +8 up or from −8 down.

Sequence of Luciferin 4-monooxygenase (Photinus pyralis) (P08659 whole entry, looked up): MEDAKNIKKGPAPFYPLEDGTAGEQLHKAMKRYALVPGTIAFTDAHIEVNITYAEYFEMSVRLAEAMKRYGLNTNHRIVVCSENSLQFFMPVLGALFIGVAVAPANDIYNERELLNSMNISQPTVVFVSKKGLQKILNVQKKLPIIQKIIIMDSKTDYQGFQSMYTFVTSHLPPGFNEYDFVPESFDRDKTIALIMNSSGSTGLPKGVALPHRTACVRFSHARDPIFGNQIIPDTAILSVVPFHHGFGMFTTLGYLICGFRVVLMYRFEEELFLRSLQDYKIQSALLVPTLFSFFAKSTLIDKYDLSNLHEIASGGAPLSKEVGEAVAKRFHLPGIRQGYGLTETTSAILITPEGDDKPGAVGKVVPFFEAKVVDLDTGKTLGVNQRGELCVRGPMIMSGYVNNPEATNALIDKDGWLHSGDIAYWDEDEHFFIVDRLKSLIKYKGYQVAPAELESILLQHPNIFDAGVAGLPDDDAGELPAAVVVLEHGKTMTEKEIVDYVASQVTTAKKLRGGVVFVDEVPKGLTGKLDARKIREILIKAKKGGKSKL
Sequence of Follistatin (Homo sapiens) (P19883 whole entry, looked up): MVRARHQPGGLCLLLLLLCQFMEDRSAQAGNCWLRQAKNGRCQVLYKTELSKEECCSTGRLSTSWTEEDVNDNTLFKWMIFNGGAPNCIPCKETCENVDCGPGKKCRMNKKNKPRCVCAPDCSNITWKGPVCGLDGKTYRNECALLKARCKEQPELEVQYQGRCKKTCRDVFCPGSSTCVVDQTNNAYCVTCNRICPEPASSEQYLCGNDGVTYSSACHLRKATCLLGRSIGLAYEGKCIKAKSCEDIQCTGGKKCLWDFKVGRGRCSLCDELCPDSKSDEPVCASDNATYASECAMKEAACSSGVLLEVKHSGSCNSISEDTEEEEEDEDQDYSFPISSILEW
Sequence of Fibroblast growth factor 2 (Homo sapiens) (P09038 whole entry, looked up): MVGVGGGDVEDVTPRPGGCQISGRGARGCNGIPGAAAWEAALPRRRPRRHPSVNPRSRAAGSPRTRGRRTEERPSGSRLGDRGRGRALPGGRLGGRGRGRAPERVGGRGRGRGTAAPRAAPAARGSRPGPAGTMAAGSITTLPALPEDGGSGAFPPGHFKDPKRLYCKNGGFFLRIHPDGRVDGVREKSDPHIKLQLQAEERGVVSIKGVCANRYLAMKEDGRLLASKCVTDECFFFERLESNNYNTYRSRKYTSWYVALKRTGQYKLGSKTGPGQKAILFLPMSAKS

As for `CC(C)OC(=O)C=C1C[C@@H](c2cccc(Cl)c2)O[C@@H](c2cccc(Cl)c2)O1`, the composite z-score in [1] is 0.466; in assay [3] it was -0.137; in assay [4] it was 0.0234; in assay [5], 0.299; in [6] it was 1.68; in [7] it was 0.484. Further, the composite z-score in assay [8] is -0.296; in [9] it was -0.579; in assay [10] it was 0.99; in [11] it was 1.72; in assay [12], 0.824; in [13], 0.526. Further, the composite z-score in [14] was -0.105; in assay [15] it was -0.545; in assay [16], -0.122; in assay [18], -1.1; in [19], 0.751. Further, in assay [2], the composite Z-score is 0.806 (inactive). Also, the z-score in assay [17] is -0.143; in [20], 0.924 (inactive).
In the case of `CCCCN1CC=CC23O[C@@H]4C=CCCOC(=O)C4[C@H]2C(=O)N(CCCCCO)[C@@H]3C1=O` (stereo not given in full), the composite z-score in [1] is 0.438; in assay [3] it was -0.297; in assay [4], -0.132; in assay [5] it was 0.861; in assay [6] it was -0.0221; in assay [7] it was -0.327. Also, the composite z-score in [8] is -0.444; in assay [9], -0.882; in assay [10] it was -0.131; in [11], 1.88; in assay [12], -0.306; in assay [13] it was 0.779. In addition, the composite z-score in [14] was -0.905; in [15], -0.592; in assay [16] it was -0.437; in assay [18], -0.0266; in assay [19] it was 0.0604. The composite Z-score in assay [2] was 0.251 (inactive). In addition, the z-score in [17] is 0.976; in assay [20], -0.469 (inactive).
On to `COCC(=C=CC[C@H](O)c1cccc(OCCO)c1)C[C@H](O)c1cc(Cl)cc(Cl)c1O`, for which the composite z-score was 0.187 in [1]; -0.0343 in assay [3]; -0.0083 in assay [4]; 0.383 in assay [5]; 1.77 in assay [6]; 0.328 in assay [7]. For the same molecule, the composite z-score in [8] worked out at 1.3; in [9], 0.695; in assay [10], 0.337; in assay [11], 1.69; in [12] it was 1.11; in [13] it was 0.0607. Further, the composite z-score in assay [14] turned out to be 0.0479; in assay [15], 1.37; in [16], 1.87; in assay [18], 1.37; in assay [19], 0.107. Also, in assay [2], the composite Z-score is -0.103 (inactive). Moreover, the z-score is 0.324 in assay [17] and -0.709 (inactive) in assay [20].
On to `CCOC(=O)C[C@H]1[C@H](OC(=O)c2ccc(C(=O)c3ccccc3)cc2)[C@@H](NC(=O)c2ccccc2)c2cc(OCCCO)ccc2N1C(=O)c1ccccc1`, for which the composite z-score in assay [1] was 0.754; in assay [3] it was 0.184; in assay [4], -0.108; in assay [5] it was 0.171; in assay [6] it was 0.702; in [7] it was -0.115. Also, the composite z-score in assay [8] came out at 1.23; in assay [9], 0.17; in assay [10] it was 0.82; in assay [11], 0.0654; in assay [12] it was 0.321; in [13] it was 0.775. The composite z-score in assay [14] was 0.704; in assay [15], 0.64; in assay [16] it was 0.752; in assay [18] it was 0.802; in assay [19] it was 0.405. The composite Z-score in assay [2] is 0.607 (inactive). Besides, the z-score is 0.697 in assay [17] and 0.685 (inactive) in [20].
On to `C=CCC(OC(C)=O)[C@@H]1[C@@H](N(Cc2ccc(-c3cccc(C(F)(F)F)c3)o2)C(=O)c2cccc3ccccc23)c2cc(OCCCO)ccc2N1C(=O)Cc1ccc2ccccc2c1` (stereo not given in full), for which the composite z-score is 0.426 in assay [1]; -0.0465 in assay [3]; -0.102 in [4]; 0.0886 in assay [5]; 0.58 in assay [6]; -0.0395 in [7]. For the same molecule, the composite z-score in [8] is 0.153; in [9], 0.421; in [10], -0.146; in [11], 0.383; in assay [12], -0.688; in [13], 0.172. For the same molecule, the composite z-score in assay [14] was 0.702; in assay [15] it was 0.37; in [16], -0.129; in assay [18] it was -0.0051; in assay [19] it was 0.178. Also, the composite Z-score in assay [2] was 0.111 (inactive). Moreover, the results for the z-score in [17] and in [20] were -0.65 and 0.335 (inactive), respectively.
